# Test system: VDR:RXRa (NR concentration 270 nM, RXRa partner concentration 90 nM)
# Experiment: PBM binding z-score (relative to random genomic background probes); higher = stronger binding; sequences stand for … in GC…GCGATTGACAGCGTAGAATGAAGG
# Protocol: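 Protein-binding microarray (Agilent 4x180K custom design, double-stranded 60-nt probes: 5' GC cap, 34-nt variable region, 24-nt constant primer region; full probe sequence given). Purified or IVT nuclear receptor:RXRα heterodimers (3:1 NR:RXRα, mostly 270:90 nM) or homodimers were incubated for 1 h in PBS with 2% milk and no ligand, then detected with Alexa488 antibodies. Fluorescence from o1-orientation probes (~5 replicates averaged) was converted to z-scores against 500 random hg19 background probes. Variable regions are seed direct-repeat (DR0–DR5) sites, all their single-nucleotide variants and half-site ablations.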
row,Sequence,PBM binding z-score
1,CGAAATAGGTCAAAGGACAGTGAAAGGCGACGTA,2.5
2,ATATGGAGGTTAGGGTCATTCAGAAAGTAGGGAA,4.64
3,CATAGTTGGTCAAGGTCACACACGCTATAGGTAC,4.32
4,TCTCGGAGGACACGAAAGGTCAGTGCTCGACATC,2.92
5,CGTCAAAGTTCAACTAATGTAACGTAAAGCACGC,4.2
6,CGACCTAGGTCAAAGGACAGTGAAAGGCGACGTA,2.05
7,ATATGTAGGTTAAGGGTCATGCAGGTTGGTTCGC,5.46
8,GCTGCTCGGTCAACTGATGGTCAGCTAAAGCTCG,-0.285
9,AGTCAAATTTCATCTAGGTAACGTAAGATATGCT,0.0583
10,TCGACTAGGTTACGGGGGCATTCAGGGATGAAGA,4.04
11,CCTACTGGGCCAAGGTCATAGATCAGTCAAAGCA,2.87
12,ATATGTAGGTTAGGGTCCTTCAGAAAGTAGGGAA,0.818
13,CAAACTAGGTCAAAGGTCAAAGCCGAGCCAACCA,6.79
14,CTAGGTAGGTTAAGGGGGTCATTCAGTTTGAAAG,7.24
15,CGTCCGAGGTCAATGCTAGGTCAGTGAAAGCATT,5.63
16,CGGCCAAGGTCAAAGGTCAGTGAAGAGATGACGG,6.67
17,CAAAGTAGGTCAAGGTCAAAGTCGGTTTGTGCCA,5.27
18,TAGCCTAGGTCATTCAGGGGTCAGTATAGAAAGC,6.03
19,CGAATTAGGTCACCAGGACAGTGAAGAGGTTGGA,2.06
20,TCTGCTAGGTCAGTTGGGCAGCTAACGAGCTGCC,-0.0977

row,Sequence,PBM binding z-score
1,AGTCAAAGTTCACGAGGTAACGTAAGATTCAGCT,4.94
2,TCGAGTAGGTTACGGGGGCATTGAGGGATGAAGA,3.66
3,ATATGTAGGTTAGAGTCATTCAGAAAGTAGGGAA,0.295
4,CTATGTAGGTTAAGGGGGTCGTTCAGTTTGAAAG,6.43
5,CGTCCAAGGTCAATGCGAGGTCAGTGAAAGCATT,6.22
6,TCGAGTAGGTTACAGGGGCATTCAGGGATGAAGA,1.67
7,ATATGTAGGTTACCGGGTCATTCAGTTTGCGCAT,5.56
8,CCGAGTAGGTTACAAGGGGGCATTCAGTGCGAAT,5.11
9,CCAAGTAGGTTACGAGGGGGCATTCAGTGCGAAT,5.54
10,CGAACTAGTTCAAAGGACAGTGAAAGGCGACGTA,0.0501
11,TAGCCTAGGTCATTTGGCCAGTATAGTACGCATC,2.52
12,CCTAGTTGGTCAAGGTCTCACACGCTATAGGTAC,0.578
13,TCGAGTAGGTTATGGGGGCATTCAGGGATGAAGA,3.34
14,ATATGTAGGTTACATCCGGGTCTTTCAGGCTATG,1.06
15,CCTCCAAGGTCATAGGAGGTCAGTGAAGACAGAT,6.6
16,ATCTCTAGGTAAATGTTCAGTGAATCCCGAGGAT,-0.0606
17,AGTCAAAGTTCACTAGGCAACGTAAGATTCAGCT,3.13
18,ATATGTAGGTTAGGGTCATTCACAAAGTAGGGAA,4.61
19,CGAACTATGTCACCAGGACAGTGAAGAGGTTGGA,0.173
20,CGAAATAGGTCACCAGGACAGTGAAGAGGTTGGA,2.91

# Reference: the supplement of paper PMC6555819
